# Key:
# Assay in all cases: DAPPL (digital affinity profiling via proximity ligation, sequencing); 10 mM Tris-HCl pH 7.5, 50 mM NaCl, 1 mM DTT, 4% glycerol, room temperature, 30 min; GST-TFs on glutathione beads, 16-mer random dsDNA library, 0.1% formaldehyde crosslink after washing; high values mean tight binding
# [1] = molecular target: T1, FLI1 (Homo sapiens, UniProt Q01543 1-452); conditions: protein: recombinant; tags: N-terminal GST; dsDNA, one strand shown
# T1 sequence: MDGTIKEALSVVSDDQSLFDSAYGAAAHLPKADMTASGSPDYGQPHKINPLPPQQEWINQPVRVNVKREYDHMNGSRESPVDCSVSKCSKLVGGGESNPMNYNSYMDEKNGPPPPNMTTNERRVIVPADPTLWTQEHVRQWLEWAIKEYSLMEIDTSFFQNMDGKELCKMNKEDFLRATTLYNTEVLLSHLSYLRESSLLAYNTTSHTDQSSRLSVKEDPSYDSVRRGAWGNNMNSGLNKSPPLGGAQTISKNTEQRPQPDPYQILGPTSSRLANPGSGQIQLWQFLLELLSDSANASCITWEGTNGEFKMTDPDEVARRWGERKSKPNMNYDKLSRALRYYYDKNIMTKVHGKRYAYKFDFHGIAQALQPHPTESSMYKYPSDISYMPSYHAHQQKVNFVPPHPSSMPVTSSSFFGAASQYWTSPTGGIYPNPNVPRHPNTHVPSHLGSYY
# Method in brief: (§1)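 A tag-only sample was pooled with DNA-barcoded human transcription factors that had been expressed in yeast as GST fusions and captured on glutathione beads. The pools were incubated for 30 min at room temperature with 200 nmole of a random double-stranded 16-mer DNA library in Tris/NaCl/DTT/glycerol buffer, then washed, crosslinked with 0.1% formaldehyde, proximity-ligated (BsaI/T4 ligase, 1 h, 37 °C), PCR-amplified and sequenced on an Illumina NextSeq500. Binding signal is each hexamer's read frequency for a factor divided by its frequency for the tag-only sample.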
# [2] = molecular target: T2, ELK1 (Homo sapiens, UniProt P19419 1-428); conditions: protein: recombinant; tags: N-terminal GST; dsDNA, one strand shown
# T2 sequence: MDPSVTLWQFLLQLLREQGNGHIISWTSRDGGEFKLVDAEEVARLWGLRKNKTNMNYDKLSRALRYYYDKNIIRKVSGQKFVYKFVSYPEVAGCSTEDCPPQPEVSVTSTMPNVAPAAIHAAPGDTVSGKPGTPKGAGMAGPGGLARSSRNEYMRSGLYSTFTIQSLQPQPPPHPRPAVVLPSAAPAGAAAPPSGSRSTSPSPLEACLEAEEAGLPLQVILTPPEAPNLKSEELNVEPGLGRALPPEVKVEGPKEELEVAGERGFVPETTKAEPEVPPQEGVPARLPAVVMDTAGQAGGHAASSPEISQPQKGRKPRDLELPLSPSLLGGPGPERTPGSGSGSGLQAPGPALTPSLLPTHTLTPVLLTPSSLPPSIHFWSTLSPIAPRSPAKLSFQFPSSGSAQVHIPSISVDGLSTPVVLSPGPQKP
# Method in brief: as §1
# [3] = molecular target: T3, GABPA (Homo sapiens, UniProt Q06546 1-454); conditions: protein: recombinant; tags: N-terminal GST; dsDNA, one strand shown
# T3 sequence: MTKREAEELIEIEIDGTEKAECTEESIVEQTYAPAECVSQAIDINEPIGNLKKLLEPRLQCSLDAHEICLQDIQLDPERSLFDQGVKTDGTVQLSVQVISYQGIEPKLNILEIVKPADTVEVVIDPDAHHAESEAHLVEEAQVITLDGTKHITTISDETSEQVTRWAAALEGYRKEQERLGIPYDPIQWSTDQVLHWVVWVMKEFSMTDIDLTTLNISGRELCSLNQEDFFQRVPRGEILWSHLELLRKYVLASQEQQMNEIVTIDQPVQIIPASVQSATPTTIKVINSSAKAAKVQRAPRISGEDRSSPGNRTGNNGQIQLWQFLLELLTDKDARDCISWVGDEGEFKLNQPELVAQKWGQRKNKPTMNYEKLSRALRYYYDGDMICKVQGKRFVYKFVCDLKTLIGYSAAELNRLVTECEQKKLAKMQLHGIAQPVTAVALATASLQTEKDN
# Method in brief: as §1
# [4] = molecular target: T4, ERG (Homo sapiens, UniProt P11308 1-479); conditions: protein: recombinant; tags: N-terminal GST; dsDNA, one strand shown
# T4 sequence: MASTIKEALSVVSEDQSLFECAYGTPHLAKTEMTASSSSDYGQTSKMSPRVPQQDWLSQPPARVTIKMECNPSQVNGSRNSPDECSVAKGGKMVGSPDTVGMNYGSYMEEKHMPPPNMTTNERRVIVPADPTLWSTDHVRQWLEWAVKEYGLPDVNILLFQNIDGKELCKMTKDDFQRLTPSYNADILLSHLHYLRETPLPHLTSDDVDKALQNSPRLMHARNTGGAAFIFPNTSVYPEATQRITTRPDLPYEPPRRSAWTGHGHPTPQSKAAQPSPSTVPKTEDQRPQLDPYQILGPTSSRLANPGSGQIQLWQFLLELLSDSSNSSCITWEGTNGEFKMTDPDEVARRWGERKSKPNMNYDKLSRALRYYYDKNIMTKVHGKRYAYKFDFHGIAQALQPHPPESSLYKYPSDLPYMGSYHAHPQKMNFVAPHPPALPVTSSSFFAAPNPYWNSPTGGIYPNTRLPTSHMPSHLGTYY
# Method in brief: as §1
# [5] = molecular target: ELF1 (Homo sapiens, UniProt P32519 1-619); conditions: protein: recombinant; tags: N-terminal GST; dsDNA, one strand shown
# Method in brief: as §1
# [6] = molecular target: T5, EHF (Homo sapiens, UniProt Q9NZC4 1-300); conditions: protein: recombinant; tags: N-terminal GST; dsDNA, one strand shown
# T5 sequence: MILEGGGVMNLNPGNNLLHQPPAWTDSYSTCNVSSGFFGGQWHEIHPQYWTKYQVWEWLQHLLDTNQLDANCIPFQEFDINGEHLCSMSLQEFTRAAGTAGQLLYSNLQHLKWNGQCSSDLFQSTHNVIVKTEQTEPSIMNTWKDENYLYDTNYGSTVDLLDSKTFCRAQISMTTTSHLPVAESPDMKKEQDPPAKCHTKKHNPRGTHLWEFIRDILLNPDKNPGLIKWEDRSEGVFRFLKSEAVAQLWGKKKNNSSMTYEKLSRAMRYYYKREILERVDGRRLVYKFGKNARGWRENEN
# Method in brief: as §1
# [7] = molecular target: SPI1 (Homo sapiens, UniProt P17947 1-270); conditions: protein: recombinant; tags: N-terminal GST; dsDNA, one strand shown
# Method in brief: as §1
# [8] = molecular target: SPIB (Homo sapiens, UniProt Q01892 1-262); conditions: protein: recombinant; tags: N-terminal GST; dsDNA, one strand shown
# Method in brief: as §1
# [9] = molecular target: T6, ELK3 (Homo sapiens, UniProt P41970 1-407); conditions: protein: recombinant; tags: N-terminal GST; dsDNA, one strand shown
# T6 sequence: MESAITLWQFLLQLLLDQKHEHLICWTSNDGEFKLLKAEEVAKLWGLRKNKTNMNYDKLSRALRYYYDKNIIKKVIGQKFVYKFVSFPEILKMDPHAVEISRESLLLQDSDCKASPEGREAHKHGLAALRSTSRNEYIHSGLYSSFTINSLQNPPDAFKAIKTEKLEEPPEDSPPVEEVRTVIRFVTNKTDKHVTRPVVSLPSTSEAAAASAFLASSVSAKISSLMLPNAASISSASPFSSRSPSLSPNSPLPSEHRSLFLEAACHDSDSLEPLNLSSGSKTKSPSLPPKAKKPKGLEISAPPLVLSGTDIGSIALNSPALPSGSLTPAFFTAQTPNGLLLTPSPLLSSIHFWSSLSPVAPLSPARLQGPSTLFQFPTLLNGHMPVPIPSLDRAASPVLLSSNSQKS
# Method in brief: as §1
# [10] = molecular target: T7, FEV (Homo sapiens, UniProt Q99581 1-238); conditions: protein: recombinant; tags: N-terminal GST; dsDNA, one strand shown
# T7 sequence: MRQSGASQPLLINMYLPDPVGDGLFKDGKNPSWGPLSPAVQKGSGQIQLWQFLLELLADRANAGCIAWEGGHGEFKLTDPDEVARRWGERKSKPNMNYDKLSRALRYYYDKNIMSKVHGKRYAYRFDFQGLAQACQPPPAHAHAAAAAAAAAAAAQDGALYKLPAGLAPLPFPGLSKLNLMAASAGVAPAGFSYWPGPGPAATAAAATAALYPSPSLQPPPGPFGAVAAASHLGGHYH
# Method in brief: as §1
# [11] = molecular target: ETV5 (Homo sapiens, UniProt P41161 1-510); conditions: protein: recombinant; tags: N-terminal GST; dsDNA, one strand shown
# Method in brief: as §1
# [12] = molecular target: HSF1 (Homo sapiens, UniProt Q00613 1-529); conditions: protein: recombinant; tags: N-terminal GST; chain copies: 3; dsDNA, one strand shown
# Method in brief: as §1
# [13] = molecular target: T8, SPIC (Homo sapiens, UniProt Q8N5J4 1-248); conditions: protein: recombinant; tags: N-terminal GST; dsDNA, one strand shown
# T8 sequence: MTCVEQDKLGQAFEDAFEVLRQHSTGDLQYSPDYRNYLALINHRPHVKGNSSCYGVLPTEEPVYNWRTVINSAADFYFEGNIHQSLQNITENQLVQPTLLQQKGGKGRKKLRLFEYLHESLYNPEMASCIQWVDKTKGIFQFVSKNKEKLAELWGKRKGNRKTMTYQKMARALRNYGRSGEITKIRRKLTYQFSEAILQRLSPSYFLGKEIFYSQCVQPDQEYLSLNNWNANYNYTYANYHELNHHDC
# Method in brief: as §1
# [14] = molecular target: ELF4 (Homo sapiens, UniProt Q99607 1-663); conditions: protein: recombinant; tags: N-terminal GST; dsDNA, one strand shown
# Method in brief: as §1
# [15] = molecular target: T9, ELK4 (Homo sapiens, UniProt P28324-2 1-405); conditions: protein: recombinant; tags: N-terminal GST; dsDNA, one strand shown
# T9 sequence: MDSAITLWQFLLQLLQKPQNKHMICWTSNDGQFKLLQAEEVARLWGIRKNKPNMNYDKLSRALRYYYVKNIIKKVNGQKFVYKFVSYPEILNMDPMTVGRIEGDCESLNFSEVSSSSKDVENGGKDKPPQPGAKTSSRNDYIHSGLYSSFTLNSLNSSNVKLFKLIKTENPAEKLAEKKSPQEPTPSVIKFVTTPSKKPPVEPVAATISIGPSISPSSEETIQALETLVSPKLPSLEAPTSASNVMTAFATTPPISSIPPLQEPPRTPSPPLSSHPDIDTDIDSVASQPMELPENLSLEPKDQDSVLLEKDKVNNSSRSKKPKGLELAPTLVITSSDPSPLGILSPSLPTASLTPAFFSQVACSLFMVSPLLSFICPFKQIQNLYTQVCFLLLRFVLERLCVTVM
# Method in brief: as §1
# [16] = molecular target: T10, ETV2 (Homo sapiens, UniProt O00321 1-342); conditions: protein: recombinant; tags: N-terminal GST; dsDNA, one strand shown
# T10 sequence: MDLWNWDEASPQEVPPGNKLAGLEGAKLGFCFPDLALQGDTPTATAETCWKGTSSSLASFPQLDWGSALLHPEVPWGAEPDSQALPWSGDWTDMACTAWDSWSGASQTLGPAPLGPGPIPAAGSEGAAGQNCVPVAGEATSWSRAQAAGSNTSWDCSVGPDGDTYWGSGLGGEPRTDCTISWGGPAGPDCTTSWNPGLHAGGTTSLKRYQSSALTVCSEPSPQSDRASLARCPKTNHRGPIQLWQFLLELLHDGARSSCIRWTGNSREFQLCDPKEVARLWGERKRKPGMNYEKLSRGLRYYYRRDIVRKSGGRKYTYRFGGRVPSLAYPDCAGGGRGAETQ
# Method in brief: as §1
# [17] = molecular target: T11, ELF3 (Homo sapiens, UniProt P78545 1-371); conditions: protein: recombinant; tags: N-terminal GST; dsDNA, one strand shown
# T11 sequence: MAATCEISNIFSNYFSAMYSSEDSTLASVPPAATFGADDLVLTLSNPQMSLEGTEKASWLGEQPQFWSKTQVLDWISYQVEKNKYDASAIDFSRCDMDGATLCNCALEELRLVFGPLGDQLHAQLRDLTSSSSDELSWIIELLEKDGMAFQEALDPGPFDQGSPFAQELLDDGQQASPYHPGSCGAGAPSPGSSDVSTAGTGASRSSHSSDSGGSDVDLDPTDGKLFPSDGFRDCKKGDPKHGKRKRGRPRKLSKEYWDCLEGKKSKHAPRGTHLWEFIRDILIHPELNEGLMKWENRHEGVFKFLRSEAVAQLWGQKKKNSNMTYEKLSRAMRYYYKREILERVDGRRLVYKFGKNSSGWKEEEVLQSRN
# Method in brief: as §1
# [18] = molecular target: CRX (Homo sapiens, UniProt O43186 1-299); conditions: protein: recombinant; tags: N-terminal GST; dsDNA, one strand shown
# Method in brief: as §1
# [19] = molecular target: ETV1 (Homo sapiens, UniProt P50549 1-477); conditions: protein: recombinant; tags: N-terminal GST; dsDNA, one strand shown
# Method in brief: as §1
# Chain of ETV1 (P50549 whole entry): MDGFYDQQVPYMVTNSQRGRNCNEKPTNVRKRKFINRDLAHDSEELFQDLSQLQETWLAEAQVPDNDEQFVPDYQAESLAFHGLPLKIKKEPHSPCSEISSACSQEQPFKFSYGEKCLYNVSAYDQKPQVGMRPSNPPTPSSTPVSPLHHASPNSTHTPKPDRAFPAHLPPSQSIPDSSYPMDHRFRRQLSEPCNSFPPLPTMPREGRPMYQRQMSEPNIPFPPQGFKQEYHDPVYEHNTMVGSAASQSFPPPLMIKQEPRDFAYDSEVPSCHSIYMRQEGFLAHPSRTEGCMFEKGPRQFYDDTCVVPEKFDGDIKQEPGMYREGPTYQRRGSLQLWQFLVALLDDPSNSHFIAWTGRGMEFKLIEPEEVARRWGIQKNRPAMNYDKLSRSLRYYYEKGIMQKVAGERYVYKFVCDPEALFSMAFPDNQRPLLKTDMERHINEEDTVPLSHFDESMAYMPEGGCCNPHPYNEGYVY
# Chain of HSF1 (Q00613 whole entry): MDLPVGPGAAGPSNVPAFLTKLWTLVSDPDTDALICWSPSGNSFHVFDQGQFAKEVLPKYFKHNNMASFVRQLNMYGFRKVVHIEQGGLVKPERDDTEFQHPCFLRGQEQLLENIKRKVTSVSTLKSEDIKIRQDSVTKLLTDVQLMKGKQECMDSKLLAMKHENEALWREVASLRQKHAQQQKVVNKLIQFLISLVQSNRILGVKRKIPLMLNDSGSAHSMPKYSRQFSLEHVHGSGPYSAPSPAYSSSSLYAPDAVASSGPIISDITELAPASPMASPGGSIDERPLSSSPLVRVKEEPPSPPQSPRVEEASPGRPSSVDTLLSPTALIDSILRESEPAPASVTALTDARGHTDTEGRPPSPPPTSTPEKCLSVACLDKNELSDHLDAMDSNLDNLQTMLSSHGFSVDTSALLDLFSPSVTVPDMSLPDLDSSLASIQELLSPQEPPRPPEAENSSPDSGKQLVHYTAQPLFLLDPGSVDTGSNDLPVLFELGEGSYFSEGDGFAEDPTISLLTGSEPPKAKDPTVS
# Chain of ELF4 (Q99607 whole entry): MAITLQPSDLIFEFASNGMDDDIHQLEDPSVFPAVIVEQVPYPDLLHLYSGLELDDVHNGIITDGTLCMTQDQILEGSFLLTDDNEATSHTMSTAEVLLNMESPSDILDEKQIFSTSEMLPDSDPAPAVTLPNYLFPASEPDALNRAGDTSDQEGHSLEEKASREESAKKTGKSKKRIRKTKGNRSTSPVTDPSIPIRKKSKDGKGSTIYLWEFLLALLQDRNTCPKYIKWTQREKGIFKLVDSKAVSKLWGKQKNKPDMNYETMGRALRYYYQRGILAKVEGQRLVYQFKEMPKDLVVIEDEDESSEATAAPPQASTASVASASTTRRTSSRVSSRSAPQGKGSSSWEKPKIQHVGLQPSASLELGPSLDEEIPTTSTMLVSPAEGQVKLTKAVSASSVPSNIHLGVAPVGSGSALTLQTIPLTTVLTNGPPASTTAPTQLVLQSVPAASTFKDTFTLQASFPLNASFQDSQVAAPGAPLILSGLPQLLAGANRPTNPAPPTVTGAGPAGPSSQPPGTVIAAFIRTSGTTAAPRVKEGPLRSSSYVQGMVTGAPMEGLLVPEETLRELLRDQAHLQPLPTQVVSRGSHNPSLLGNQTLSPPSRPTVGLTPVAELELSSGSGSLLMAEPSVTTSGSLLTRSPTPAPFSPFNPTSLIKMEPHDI
# Chain of CRX (O43186 whole entry): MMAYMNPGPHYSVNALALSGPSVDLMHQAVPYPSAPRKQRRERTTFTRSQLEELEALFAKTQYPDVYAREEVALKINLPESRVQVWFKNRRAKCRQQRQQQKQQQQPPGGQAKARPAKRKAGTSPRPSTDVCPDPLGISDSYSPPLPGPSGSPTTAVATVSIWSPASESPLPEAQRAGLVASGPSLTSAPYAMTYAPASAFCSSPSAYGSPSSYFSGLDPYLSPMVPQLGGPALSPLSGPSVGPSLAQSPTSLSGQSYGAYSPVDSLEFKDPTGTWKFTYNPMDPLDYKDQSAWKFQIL
# Chain of ELF1 (P32519 whole entry): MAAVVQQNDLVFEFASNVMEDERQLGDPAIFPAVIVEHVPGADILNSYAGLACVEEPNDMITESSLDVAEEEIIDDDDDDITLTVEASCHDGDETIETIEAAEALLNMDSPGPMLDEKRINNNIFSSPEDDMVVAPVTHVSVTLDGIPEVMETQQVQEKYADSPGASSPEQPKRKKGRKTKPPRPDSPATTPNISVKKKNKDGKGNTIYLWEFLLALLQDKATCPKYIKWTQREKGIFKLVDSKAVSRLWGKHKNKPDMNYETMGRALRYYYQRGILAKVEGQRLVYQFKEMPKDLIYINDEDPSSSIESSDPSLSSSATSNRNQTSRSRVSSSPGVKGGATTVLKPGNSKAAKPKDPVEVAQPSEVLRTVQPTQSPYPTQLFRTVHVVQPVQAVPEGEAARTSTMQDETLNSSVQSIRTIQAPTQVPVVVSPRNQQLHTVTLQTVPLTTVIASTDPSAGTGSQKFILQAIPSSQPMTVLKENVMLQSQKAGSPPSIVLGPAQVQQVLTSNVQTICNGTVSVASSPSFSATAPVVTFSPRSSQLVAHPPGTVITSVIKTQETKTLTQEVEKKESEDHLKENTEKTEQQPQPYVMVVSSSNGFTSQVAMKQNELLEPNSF
# Chain of ETV5 (P41161 whole entry): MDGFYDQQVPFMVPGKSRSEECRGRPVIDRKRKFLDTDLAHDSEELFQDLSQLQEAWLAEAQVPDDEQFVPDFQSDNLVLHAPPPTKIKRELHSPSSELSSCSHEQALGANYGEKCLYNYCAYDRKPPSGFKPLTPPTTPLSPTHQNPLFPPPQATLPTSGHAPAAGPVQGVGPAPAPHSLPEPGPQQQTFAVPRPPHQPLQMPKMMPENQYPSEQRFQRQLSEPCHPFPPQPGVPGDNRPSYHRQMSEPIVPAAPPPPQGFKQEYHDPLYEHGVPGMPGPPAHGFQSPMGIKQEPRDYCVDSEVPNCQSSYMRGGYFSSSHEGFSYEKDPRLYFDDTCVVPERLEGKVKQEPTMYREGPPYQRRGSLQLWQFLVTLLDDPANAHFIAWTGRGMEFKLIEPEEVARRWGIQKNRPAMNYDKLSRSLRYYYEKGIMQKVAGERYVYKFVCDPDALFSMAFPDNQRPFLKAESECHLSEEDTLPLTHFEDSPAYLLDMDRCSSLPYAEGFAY
# Chain of SPIB (Q01892 whole entry): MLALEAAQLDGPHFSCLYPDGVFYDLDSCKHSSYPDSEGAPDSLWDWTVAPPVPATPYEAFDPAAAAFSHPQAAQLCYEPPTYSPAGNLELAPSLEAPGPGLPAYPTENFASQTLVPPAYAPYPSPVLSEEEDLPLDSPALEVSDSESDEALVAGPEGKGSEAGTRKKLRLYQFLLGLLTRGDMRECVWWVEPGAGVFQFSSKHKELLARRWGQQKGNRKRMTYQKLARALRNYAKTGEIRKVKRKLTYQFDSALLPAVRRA
sequence,measurement,setting,value
ATTGCA,binding signal,[1],"1.17 fold enrichment (6-mer frequency, TF over GST control)"
same,binding signal,[2],"1.31 fold enrichment (6-mer frequency, TF over GST control)"
same,binding signal,[3],"1.19 fold enrichment (6-mer frequency, TF over GST control)"
same,binding signal,[4],"1.21 fold enrichment (6-mer frequency, TF over GST control)"
same,binding signal,[5],"1.17 fold enrichment (6-mer frequency, TF over GST control)"
same,binding signal,[6],"1.14 fold enrichment (6-mer frequency, TF over GST control)"
same,binding signal,[7],"1.19 fold enrichment (6-mer frequency, TF over GST control)"
same,binding signal,[8],"1.17 fold enrichment (6-mer frequency, TF over GST control)"
same,binding signal,[9],"1.24 fold enrichment (6-mer frequency, TF over GST control)"
same,binding signal,[10],"1.15 fold enrichment (6-mer frequency, TF over GST control)"
same,binding signal,[11],"1.17 fold enrichment (6-mer frequency, TF over GST control)"
same,binding signal,[12],"1.06 fold enrichment (6-mer frequency, TF over GST control)"
same,binding signal,[13],"1.1 fold enrichment (6-mer frequency, TF over GST control)"
same,binding signal,[14],"1.19 fold enrichment (6-mer frequency, TF over GST control)"
same,binding signal,[15],"1.28 fold enrichment (6-mer frequency, TF over GST control)"
same,binding signal,[16],"1.31 fold enrichment (6-mer frequency, TF over GST control)"
same,binding signal,[17],"1.13 fold enrichment (6-mer frequency, TF over GST control)"
same,binding signal,[18],"1.11 fold enrichment (6-mer frequency, TF over GST control)"
same,binding signal,[19],"1.17 fold enrichment (6-mer frequency, TF over GST control)"

# Source: publication PMC7862700, “An all-to-all approach to the identification of sequence-specific readers for epigenetic DNA modifications on cytosine”
